# PubChem BioAssay (NCI)
# Compounds without any hit were thinned out: in the full panel of roughly 83,000, 20% have a hit.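 Testing used 96-well plates and a 48-hour single-concentration exposure. Example: -40 means 40% of the starting cells died.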 A number with no mark means an inactive call. The source made the active and inactive calls. Rule for the calls: active = growth percent below 10; inactive = the rest.
# What was measured:
# Experiment in all cases: NCI-60 one-dose screen, 48 h (100 = growth as untreated, 0 = no growth, -100 = all killed)
# Details in all cases: 10 µM unless noted
# NCI-H23 lung = test system: NCI-H23 lung
# NCI-H226 lung = test system: NCI-H226 lung
# NCI-H322M lung = test system: NCI-H322M lung
# HOP-62 NSCLC = test system: HOP-62 NSCLC
# NCI-H460 lung = test system: NCI-H460 lung
# HOP-92 NSCLC = test system: HOP-92 NSCLC
# NCI-H522 lung = test system: NCI-H522 lung
# A549/ATCC NSCLC = test system: A549/ATCC NSCLC
# 786-0 renal = test system: 786-0 renal
# COLO 205 colon = test system: COLO 205 colon
# DU-145 prostate = test system: DU-145 prostate
# K-562 leukemia = test system: K-562 leukemia
# MALME-3M melanoma = test system: MALME-3M melanoma
# MDA-MB-231 breast = test system: MDA-MB-231 breast
# SF-268 CNS = test system: SF-268 CNS
# SF-295 CNS = test system: SF-295 CNS
# SF-539 CNS = test system: SF-539 CNS
# UACC-257 melanoma = test system: UACC-257 melanoma
# M14 melanoma = test system: M14 melanoma
Compound,growth (NCI-H23 lung),growth (NCI-H226 lung),growth (NCI-H322M lung),growth (HOP-62 NSCLC),growth (NCI-H460 lung),growth (HOP-92 NSCLC),growth (NCI-H522 lung),growth (A549/ATCC NSCLC),growth (786-0 renal),growth (COLO 205 colon),growth (DU-145 prostate),growth (K-562 leukemia),growth (MALME-3M melanoma),growth (MDA-MB-231 breast),growth (SF-268 CNS),growth (SF-295 CNS),growth (SF-539 CNS),growth (UACC-257 melanoma),growth (M14 melanoma)
OC1(c2ccc(Cl)c(C(F)(F)F)c2)CCN(CCCC(c2ccc(F)cc2)c2ccc(F)cc2)CC1,-74.9% (active),28.9%,-75.5% (active),-94.6% (active),-95% (active),-87.5% (active),-80.5% (active),-70.7% (active),-97.6% (active),-92.6% (active),-97% (active),-20.2% (active),-75.3% (active),-87.6% (active),-90% (active),-85.3% (active),-74.6% (active),-85.6% (active),-84.8% (active)
c1ccc(CCSc2ncnc3nc[nH]c23)cc1,96.8%,86.6%,113%,103%,82%,110%,0.492% (active),77.3%,102%,90.1%,108%,72.4%,106%,85.2%,103%,75.6%,84.8%,46.2%,97.5%
CC(=O)c1c[nH]c2ccc(-c3ccnc(Nc4ccc(NC(=O)C5CCCC5)c(CN5CCOCC5)c4)n3)cc12,-36.4% (active),-0.452% (active),-11.5% (active),2.51% (active),-60.6% (active),-5.65% (active),-17.9% (active),4.82% (active),0.29% (active),-31.9% (active),-1.77% (active),5.74% (active),-81.8% (active),-8.4% (active),-41.7% (active),-46.2% (active),-84.6% (active),-27.5% (active),-67.7% (active)
COc1ccc(-c2nc(N/N=C/c3cccc(Br)c3)nc(N3CCOCC3)c2C#N)cc1,103%,75.8%,88.5%,79.1%,31.8%,82%,70.6%,62.2%,35.6%,40.8%,49.8%,3.14% (active),7.31% (active),72.2%,81.4%,54.2%,55.9%,-17.9% (active),24.8%
O=C(CNCCO)Nc1ccc2ncnc(Nc3ccc(OCc4cccc(F)c4)c(Cl)c3)c2c1,98.9%,93.8%,33.4%,87%,88.7%,55.8%,46.3%,71.6%,69.6%,96%,61.6%,27.8%,98.2%,87.7%,78.1%,95%,87.8%,101%,93.4%
Cc1ccc2[nH]c(=S)n(-c3ccc(S(=O)(=O)Nc4ccc(Cl)nn4)cc3)c(=O)c2c1,101%,98.9%,110%,104%,104%,104%,92.5%,103%,60.7%,110%,109%,102%,101%,101%,101%,104%,95.6%,99.7%,-69.5% (active)
Cc1cc(C)c(C=O)c(C)c1,101%,95.2%,106%,72.4%,106%,86.4%,82.7%,72.1%,96.2%,107%,117%,100%,114%,112%,104%,101%,106%,74.5%,84.3%
CS(=O)(=O)Nc1cc(-c2ccc3ncnc(Nc4ccc5[nH]ncc5c4)c3c2)cnc1Cl,86%,75%,74.1%,55.2%,94.1%,0.913% (active),60.6%,91.8%,79.6%,81.7%,82.4%,90.1%,60.9%,79.5%,53.8%,88%,67.7%,35.4%,80.8%
